# The list is not random: actives were taken first. Their share in the collection is about 5%.
# Tb PYK inh: blocks Trypanosoma brucei pyruvate kinase; Potency, µM (top dose mostly 76.8 µM), for inactives: top-dose activity, negative = inhibition, hits mostly inhibitors; Q57TT1; 410,000 compounds, 0.12% hits; TbPYK enzyme, Kinase-Glo Plus ATP luminescence, 45 min; further: potency means the concentration at half of the fitted maximal effect; nearly all actives have a fitted effect of over 50% in size
#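 ADP (130 uM final) triggers the TbPYK reaction after compound addition; incubation is 45 min at room temperature. Kinase-Glo Plus is then added and luminescence imaged. Normalized data are fitted to concentration-effect curves.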
# Vaccinia mCherry: inhibitors of vaccinia virus infection (mCherry reporter signal); Vaccinia virus mCherry reporter infection, fluorescence; Potency, µM (doses to about 36.5 µM), for the others: at the highest dose activity change, negative = inhibition, most hits filed as inhibitors; 310,000 compounds, 0.63% hits; AID 720579; calls by dose curve; tested in A549 cells; further: potency means the concentration at half of the fitted maximal effect; nearly all actives have a fitted effect of over 35% in size
# LmPK inh: inhibitors of Leishmania mexicana pyruvate kinase; purified LmPK, Kinase-Glo ATP luminescence, 1 h; Potency, µM (titrated, usually from 57.5 µM), for the others: top-dose activity change, negative = inhibition, actives largely listed as inhibitors; 290,000 compounds, 0.37% hits; AID 1721; further: potency means the concentration at half of the fitted maximal effect
# Target sequence (Q27686 whole entry, looked up): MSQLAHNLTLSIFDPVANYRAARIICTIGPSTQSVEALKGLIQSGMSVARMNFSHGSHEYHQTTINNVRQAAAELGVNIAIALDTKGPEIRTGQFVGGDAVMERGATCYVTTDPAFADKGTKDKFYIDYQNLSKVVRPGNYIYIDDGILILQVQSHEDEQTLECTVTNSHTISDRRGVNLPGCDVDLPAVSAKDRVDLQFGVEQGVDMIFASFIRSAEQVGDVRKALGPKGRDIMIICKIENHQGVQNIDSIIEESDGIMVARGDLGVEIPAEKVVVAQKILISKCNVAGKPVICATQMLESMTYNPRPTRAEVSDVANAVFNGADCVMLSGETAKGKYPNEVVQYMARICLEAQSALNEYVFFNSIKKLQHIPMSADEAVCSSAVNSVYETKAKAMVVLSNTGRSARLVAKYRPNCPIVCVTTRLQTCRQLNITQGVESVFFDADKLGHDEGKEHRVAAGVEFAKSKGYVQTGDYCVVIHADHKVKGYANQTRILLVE
#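 0.1 nM LmPK, 0.5 mM PEP, 0.1 mM ADP; 50 mM imidazole pH 7.2, 7 mM MgCl2, 50 mM KCl; 1 h RT. Kinase-Glo luminescence readout, normalized to no-enzyme (full inhibition) and uninhibited wells.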
# Vaccinia Venus: inhibitors of vaccinia virus (Venus reporter); Vaccinia virus Venus reporter expression, fluorescence; Potency, µM (top dose mostly 36.5 µM), for inactives: at the highest dose activity change, negative = inhibition, hits mostly inhibitors; 330,000 compounds, 0.46% hits; calls by dose curve; tested in A549 cells; further: potency means the concentration at half of the fitted maximal effect; nearly all actives have a fitted effect of over 30% in size
# HCMV antiviral: inhibitors of human cytomegalovirus; HFF cells, HCMV-luciferase reporter, 72 h; hits give low values; AID 1259415; 410,000 compounds, 4.5% hits; activity change, negative = inhibition, % at 57.5 µM; in the data active means activity change below about -60%; inconclusive means no clear call, values can overlap the other calls; inactive means above about -39%
#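 HFF cells seeded 16 h at 37C, treated with compounds, infected with luciferase-reporter HCMV at MOI 1 PFU/cell; luciferase read at 72 h post infection, normalized to buffer-only and Salinomycin controls.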
# * hit, by the source's call; i = inactive; ? = inconclusive; · = no result shown; ! = repeats disagree. Unless noted, the call rests on the fitted dose curve; in most records, active means well fitted curve in the direction sought with a large enough effect; inconclusive means small, poorly fitted or top-dose-only effect, or another doubt; inactive means no such curve, though single readings can be large; an effect the other way counts as inactive or inconclusive. On the % scale 0 is the no-effect control and ±100 the full control effect.
SMILES,Tb PYK inh,Vaccinia mCherry,LmPK inh,Vaccinia Venus,HCMV antiviral
Oc1[nH]c2ccccc2c1N=Nc1nc(Nc2ccccc2)nc(N2CCOCC2)n1,2%,·,-1%,·,-103*
COc1ccc(/C=C/C(=O)O)cc1S(=O)(=O)NCC1CCCO1 (stereo unspecified),-2%,·,0%,·,5
COc1ccc(C2(C)NC(=O)N(CC(=O)c3cc(C)n(C4CC4)c3C)C2=O)cc1OC (stereo unspecified),-7%,-8%,·,-10%,0
CN(C)C=Nc1ncc2c3ccccc3n(Cc3ccccc3)c2c1C#N,-9%,·,-1%,5%,-28
Cc1nn(C)c(=O)n1-c1ccc(OCc2ccccc2)cc1,-17%,·,14µM*,·,·
C=CCN(CC=C)CC(O)CN(c1cc([N+](=O)[O-])ccc1OC)S(=O)(=O)c1ccccc1 (stereo unspecified),4%,-10%,-1%,-11%,-107*
COC(=O)c1ccccc1NC(=O)N1CCN(c2ccc(F)cc2)CC1,-1%,·,1%,·,-63*
O=C(NCCCN1CCOCC1)c1onc(CSc2ccccc2)c1C(=O)NCCCN1CCOCC1,0%,i,·,-11%,-68*
Cc1cc(C)cc(N(C(=O)CCC(=O)Nc2cc(C)on2)C(C(=O)NC2CCCC2)c2ccco2)c1 (stereo unspecified),0%,i,0%,-15%,-37
Cc1ccc(NC(=O)CNc2cccc(S(=O)(=O)N3CCCC3)c2)cc1F,3%,-15%,·,-21%,-18
O=[N+]([O-])c1cccc2nc(-c3ccccc3)c(-c3ccccc3)nc12,6%,-14%,2%,-13%,-101*
N=c1ccn2c(n1)O[C@H]1[C@@H](CO)[C@H](O)O[C@H]12,10%,0.45µM*,·,?,-98*
CC(=O)Nc1ccc(NS(=O)(=O)c2ccc(Cl)c(C(=O)O)c2)cc1,0%,·,-6%,·,-10
Cc1ccccc1CS(=O)(=O)c1ncc(Cl)c(C(=O)Nc2nnc(C(C)C)s2)n1,3%,?,·,?,-99*
Cc1onc(-c2ccccc2)c1C(=O)Nc1ccc(S(=O)(=O)N2CCCC2)cc1,-13%,i,-5%,0%,20
CCOC(=O)c1c(-c2cccc3ccccc23)csc1NC(=O)C1C2CCC(O2)C1C(=O)O (stereo unspecified),-9%,-21%,7%,2%,-35
Cc1ccc(NC(=O)CNc2cccc(Br)c2)cc1S(=O)(=O)N1CCOCC1,2%,·,·,·,-27
O=C(CNCC1CCCO1)N1CCN(S(=O)(=O)c2ccc3ccccc3c2)CC1 (stereo unspecified),11%,?,-7%,-23%,40
O=C(C1CCN(S(=O)(=O)c2cccs2)CC1)N1CCCC(C(F)(F)F)C1 (stereo unspecified),-8%,-14%,-4%,-22%,-98*
COc1ccc(C(=O)C=Cc2ccc(OCc3ccccc3)c(OC)c2)cc1OC,-2%,?,·,11µM*,-8
COc1ccc(NC(=O)C2Cc3c(-c4cccc(C(C)=O)c4)ccnc3O2)cc1OC (stereo unspecified),5%,-10%,·,-25%,-92*
CC(C)NC(=O)COC(=O)c1cc(Br)ccc1Cl,2%,i,-2%,-4%,-23
CC(=NNC(=S)Nc1cccc(Cl)c1)c1ccccn1,-3%,2.8µM*,·,?,-97*
COc1cc2c(cc1C1NC(=S)NC(C)=C1C(=O)N(C)C)CCCC2 (stereo unspecified),-18%,-13%,-2%,-13%,-15
Cc1ccc(N2Cc3ccccc3C2=O)cc1,?,·,?,·,36
SMILES,Tb PYK inh,Vaccinia mCherry,LmPK inh,Vaccinia Venus,HCMV antiviral
Cc1ccc(NC(=O)Cn2c(=O)ccc3cc(S(=O)(=O)N4CCC(C)CC4)ccc32)c(C)c1,-5%,-10%,·,-11%,19
Cc1nnc2nc(-c3ccccc3)nc(-c3ccccc3)n12,5%,-18%,3%,-26%,-80*
CCCCCn1c(NCc2ccc(OC)cc2)nc2ccccc21,3%,-26%,·,?,-32
Cc1cc(-c2ccccc2)cc(-c2ccccc2)[n+]1C,3%,i,-12%,-14%,?
CCN1CCN(C(=O)/C=C/c2ccc(C(C)C)cc2)CC1,-5%,-7%,·,-11%,2
COc1cc(N=Nc2cccc(S(N)(=O)=O)c2)c2ccccc2c1N,-14%,?,?,54%,-66*
COc1ccc(NC(=S)Nc2cccc(S(=O)(=O)N3CCCCC3)c2)cc1,-5%,-1%,3%,-3%,-64*
COc1cc(C(=O)Nc2ccc3c(c2)Cc2ccccc2-3)cc(OC)c1OC,-1%,-15%,2%,?,-25
CC(C)Oc1ccc(C(CCN)C2CCCCC2)cc1 (stereo unspecified),3%,13µM*,-1%,?,-99*
O=C(Nc1ccc(F)c(F)c1)c1ccc(-n2cncn2)c([N+](=O)[O-])c1,2%,·,·,·,-18
O=C(NCCCN1CCOCC1)c1cccc(S(=O)(=O)Nc2ccc(F)cc2)c1,2%,·,·,·,-27
COc1cc(OC)c(/C=C/c2ccccn2)c(OC)c1,·,-16%,·,?,·
Cc1nc2cc(NC(=O)[C@@H]3C[C@@H](Sc4ccccn4)CN3Cc3ccccc3F)ccc2s1,·,-21%,·,-19%,·
CC(C)(C)NC(=O)CCN(/N=C/c1ccc([N+](=O)[O-])o1)C1=NS(=O)(=O)c2ccccc21,-4%,?,1%,10µM*,-95*
O=C(Nc1cccc(S(=O)(=O)N2CCCCC2)c1)Nc1ccc(Cl)cc1Cl,3%,-26%,4%,?,-100*
O=C(NN(c1ccccc1)c1ccccc1)c1ccc([N+](=O)[O-])o1,-6%,-15%,2%,-16%,-93*
CC(=O)Nc1ccc(NC(=O)C2Cc3c(-c4ccc(Cl)cc4)ccnc3O2)cc1 (stereo unspecified),0%,7%,·,2%,-9
Cc1ccc(NCC(=O)Nc2cccc(S(=O)(=O)N(C)C)c2)cc1S(=O)(=O)N1CCCCCC1,3%,?,·,?,-81*
CCN(c1nc(N)c(C(=O)N=C(N)N)nc1Cl)C(C)C,2%,-16%,·,-28%,-62*
Cc1nnsc1C(=O)N1CCCC(N2CCN(c3cccc(C(F)(F)F)c3)CC2)C1 (stereo unspecified),-6%,·,2%,·,-61*
O=C(Nc1ccccc1)OCc1cncs1,2%,-15%,-12%,-2%,-30
COCCn1c(C)cc(C2=NNC(=Nc3ccc(Cl)cc3Cl)SC2)c1C,?,·,-2%,·,-21

# Screening data (PubChem)
